From PubChem BioAssay
Hits are enriched below; roughly 10% of the tested compounds scored in any of these assays.
HEK cytotox = HEK 293 cell cytotoxicity. HEK 293 viability, ATP luminescence (CellTiter-Glo), 48-72 h. Potency, µM (highest dose often 115 µM), usual class: inhibitors. actives 6.6% (n = 94,000); note: nearly all actives have a fitted effect of over 60% in size
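CellTiter-Glo luminescence (cellular ATP) was read after 48 or 72 hr of compound exposure at 37 degree Celsius. Cells were HEK 293 plated at 250 cells/well.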
GPT2 inh = blocks human glutamate pyruvate transaminase 2. actives 0.25% (n = 100,000). Recombinant GPT2, coupled pyruvate oxidase/HRP Amplex Red fluorescence. Potency, µM (series often up to 57.7 µM), usual class: inhibitors. Q8TD30; note: nearly all actives have a fitted effect of over 60% in size
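GPT2 10ng/uL, a-KG 250uM, L-Ala 2mM, HEPES pH7.5 + 0.0001% Tween; 30 min RT. Then Amplex mix (PO/HRP/ThPP), 30 min RT dark, fluorescence. AOA 50uM used as positive control.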
NPR1 antag = antagonists of human natriuretic peptide receptor Npr1; Potency, µM (titrated, usually from 46.3 µM), most hits filed as inhibitors; actives 1.6% (n = 76,000); HEK293 hNpr1 GloSensor cGMP, ANP-stimulated luminescence; P16066; AID 1347048; calls by dose curve; note: nearly all actives have a fitted effect of over 60% in size
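Compound pre-incubated 30 min at room temperature on GloSensor-loaded HEK293 cells stably carrying hNpr1 and the pGS-40F cGMP biosensor. Stimulation uses hNppA at 0.1 nM final; luminescence is taken at baseline and 20 min post-agonist.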
3T3 cytotox = kills NIH 3T3 cells; AID 1345082; actives 4.3% (n = 94,000); Potency, µM (titrated, usually from 96.7 µM), actives largely listed as inhibitors; NIH 3T3 viability, CellTiter-Glo ATP luminescence, 48-72 h; note: nearly all actives have a fitted effect of over 55% in size
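Luminescent ATP readout (CellTiter-Glo, 10 min RT) after 48 or 72 hr compound exposure of NIH 3T3 cells seeded at 400 cells/well in 1536-well format; quantitative HTS.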
FLuc inh = Photinus pyralis luciferase inhibition; purified P. pyralis luciferase, luminescence, biochemical; Potency, µM (highest dose often 115 µM), actives largely listed as inhibitors; P08659; actives 2.5% (n = 76,000); note: nearly all actives have a fitted effect of over 65% in size
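Purified 10nM P. pyralis luciferase with 10uM D-luciferin and 10uM ATP in 50mM Tris acetate pH 7.5, 10mM Mg acetate, 0.01% Tween-20, 0.05% BSA. qHTS titration; luminescence read by CCD imager.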
Hits are given with their value; n = inactive; u = inconclusive; x = no result given; ! = a repeat was not active; [ ] = another dose, or the depositor's remark. Unless noted, calls come from the whole dose curve; as a rule, active = well fitted curve in the direction sought with a large enough effect; inconclusive = small, poorly fitted or top-dose-only effect, or another doubt; inactive = no such curve, though single readings can be large; an effect the other way counts as inactive or inconclusive.

SMILES | HEK cytotox | GPT2 inh | NPR1 antag | 3T3 cytotox | FLuc inh
COc1ccccc1Nc1ccnc(N2CCC(NC(=O)Cc3ccccn3)CC2)n1 | u | n | x | u | x
O=C(N1CCC2(CC1)CC(N(Cc1ccccc1)C1CC1)CCO2)C1(c2ccccc2)CC1 (centres undefined) | 40µM | n | u | 45µM | n
CN(C)S(=O)(=O)N1CCc2nc3cc(-c4ccccc4)[nH]n3c(=O)c2C1 | n | n | n | n | 0.45µM
COc1ccc(-c2ccc3ncn(C)c(=O)c3n2)cc1OC | u | n | n | 35.5µM | n
COc1ccc(-c2cc(N3CCC(NC(=O)Cc4ccc(Cl)cc4)CC3)n[nH]2)cc1 | u | n | n | u | n
CCc1noc(-c2nc(-c3ccc(F)c(F)c3)no2)n1 | n | n | n | n | u
COC(=O)CNC(=O)c1nc2cccnc2n(C2CC2)c1=O | n | n | x | n | x
CN(C)CCN(C)C(=O)c1ccc2c(c1)NC(C)(CCCCc1ccccc1)CO2 (centres undefined) | 100µM | n | n | 32µM | n
O=C(N1CC(N(Cc2ccncc2)CC2CC2)C1)C1(c2ccccc2)CC1 | n | n | x | n | x
CCn1nc(C)c(-c2cc(C(=O)N3CCC(CCOc4ccccc4OC)C3)no2)c1C (centres undefined) | 45µM | n | n | u | n
COc1ccc(-c2cc(C[C@@H]3C[C@H](NC(=O)c4ccccc4)C3(C)C)no2)cc1 | u | n | u | u | n
O=C(C1CCCN1C(=O)c1cccc(Cl)c1)N1CCC(N2Cc3cccn3C2=O)CC1 (centres undefined) | n | n | x | u | x
O=C(CCc1ccccc1)Nc1cnc(-c2cccnc2)nc1 | u | n | n | n | n
CC(C)(C)CC(=O)N1C[C@@H](CO)[C@@H]2Oc3c(F)cccc3[C@@H]21 | u | x | x | n | x
CN(C)C(=O)c1ccc(-c2cnc3[nH]cc(CC(=O)N4CCOCC4)c3c2)cc1 | u | n | n | u | n
O=C1N(CCc2ccccc2)c2ccccc2C12CCN(CC1CC1)C2 (centres undefined) | 39.8µM! | n | n | u | n
COc1ccccc1N1CCCc2ncc(C(=O)N3CCCC[C@@H]3Cc3ccccc3)cc21 | u | n | n | u | n
COc1cccc(Nc2ccc3nnc(-c4cc(OC)ccn4)n3n2)c1 | u | n | u | u | u
O=C(NCCn1ccn2nc(-c3ccc(F)cc3)cc2c1=O)c1cccc2[nH]ccc12 | n | n | n | n | n
O=C(C1CN(c2ccc(F)cc2)C(=O)N1)N1CCN(Cc2ccccc2)CC1 (centres undefined) | 25µM | n | n | 28µM | n
O=C(Nc1cnc(-c2ccc(Cl)cc2)nc1)c1cccc(F)c1 | u | n | n | n | 7.9µM
CC1(C(=O)NC2COC2)CN(Cc2ccccc2)Cc2ccc(Nc3ccccc3)nc21 (centres undefined) | 89µM | n | n | 40µM | n
O=C(CCc1cc2ccccc2[nH]c1=O)N1CCN(C(=O)c2ccco2)CC1 | n | n | n | n | n
O=C(NCc1ccccc1Cl)c1nc2cccnc2n(CCc2ccccc2)c1=O | n | n | x | n | x
COCc1ccc2c(c1)c(OC(C)(C)C(=O)N1CCN(CCO)CC1)nn2Cc1cccnc1 | n | n | n | 35.5µM | n
SMILES | HEK cytotox | GPT2 inh | NPR1 antag | 3T3 cytotox | FLuc inh
Cc1ccc(OCc2nc(C3CCCCN3C(=O)C3CC3)no2)cc1 (centres undefined) | u | n | x | u | x
Cc1ccsc1C(=O)N1CCC2(CC1)CC(N1CCOCC1)CCO2 (centres undefined) | n | n | x | n | x
Cc1ccccc1C(=O)N1CCCCC12Cc1ccccc1NC2=O (centres undefined) | 112µM! | n | n | u | n
COc1cccc(C(=O)NC2CCCN(c3ccnc4ccnn34)C2)c1 (centres undefined) | u | n | x | u | x
COc1ccc(C(=O)N2CCC(n3cc(-c4nc(-c5ccccc5)no4)nn3)C2)cc1F (centres undefined) | u | n | u | n | u
O=C(NCCNC(=O)c1ccccn1)c1ccc(-c2cncnc2)cc1 | n | x | x | n | x
Cn1ccc(NC(=O)c2ccc3c(c2)C2(CCN(CC4CC4)C2)CN3Cc2ccccc2)n1 (centres undefined) | 31.6µM | n | n | u | n
O=c1n(CCN2CCCC(N[S+](=O)([O-])c3cccs3)C2)nc2n1CCCC2 (centres undefined) | n | x | x | n | x
Cc1ccc(C2Cn3nnc(C(=O)N4CCC(C(=O)Nc5ccc(F)c(F)c5)CC4)c3CO2)cc1 (centres undefined) | u | n | n | n | 39.8µM
Cc1ccsc1CN1CCC(Oc2ccccc2-c2nc(-c3ccncc3)no2)C1 (centres undefined) | 25.1µM | n | n | 31.6µM | u
COc1cccc(C(=O)N2CCC3(C2)C(=O)N(CCc2ccccc2)c2ccccc23)c1 (centres undefined) | 45µM | n | n | u | n
CC1(C)[C@H](Cc2cc(COc3ccccc3)on2)C[C@@H]1NC(=O)C1CCC1 | 35.5µM | n | u | u | n
Cc1cc(Cl)ccc1NC(=O)N1C[C@H](c2nc(-c3cccnc3)no2)[C@@H](C)C1 | 45µM | n | n | n | n
O=C(Nc1cnc(-c2ccccc2)nc1)c1ccccc1C(F)(F)F | u | n | n | n | u
Cc1ccc2c(n1)O[C@@H](COCc1ccccc1)CN(Cc1ccc3c(c1)OCO3)C2=O | u | n | x | 13µM | x
COc1ccccc1Nc1ncc2c(n1)CN(C(=O)Cc1cccc(F)c1)CCN2 | u | n | n | u | n
COc1ccc(C)cc1NC(=O)Cn1c(-c2ccc(F)cc2)nc(C)c(CCO)c1=O | 79.4µM | n | n | n | n
COCC(=O)N1CC(Oc2ccc(-c3noc(-c4ccncc4)n3)cc2)C1 | u | n | u | u | u
CCCNC(=O)Cc1ccc(N(Cc2ccccc2)C(=O)c2ccco2)cc1 | u | n | n | u | n
O=C(C1CCCC1)N1CCCC(n2cc(-c3nc(-c4ccccc4)no3)nn2)C1 (centres undefined) | u | n | 12.6µM | u | u
C=CCn1cc2c3c(cccc31)[C@H](CC(C)C)N[C@H](C(=O)NCc1ccccc1OC)C2 | 39.8µM | n | n | 25.1µM | n
C[C@H]1CN(C(=O)C2CCCC2)C[C@@H]1c1nc(-c2ccccc2)no1 | u | n | n | 32µM | u
CCS(=O)(=O)N1CCCCCCNC(=O)[C@@H]2C[C@@H](C(=O)NCCc3c[nH]c4ccccc34)C[C@@H]21 | 35.5µM | n | n | n | n
CC(CNc1nccc(C2(c3ccccc3Cl)CCNCC2)n1)CN(C)C (centres undefined) | n | n | n | u | n
Cc1noc(C)c1[S+](=O)([O-])N1CCC2(CC1)CC(c1cccc(C(F)(F)F)c1)=NO2 | u | x | x | 4.5µM | x
CCC(=O)N1CCc2c(C(=O)Nc3ccc(OC)cc3OC)cccc21 | n | n | n | n | n
